# From the supplement of paper PMC9135407
# Several values for one entry are separate records, joined by “and”; a condition that tells them apart may be missing. Equal entries are not always repeated. Structures can show the parent of a compound that is named as a salt. The whole screen tested about 5,800 compounds, of which about 620 (11%) showed activity. Many of the other results were omitted from the sample, so actives are more common in it than they were. Values without a mark were called inactive.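 How the source made its calls: active = score above a cut-off or among the top three wells of a plate; in these data no inactive exceeds 0.85.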
# Tested on: primary human hepatic stellate cells (donor 1)
# Experiment: scaled lipid accumulation score (0 = DMSO-like, 1 = nortriptyline-like); higher = stronger HSC inactivation (lipid re-accumulation), active = hit call of the paper
# Conditions: 48 h
# Procedure: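 Primary lipid accumulation screen in primary human hepatic stellate cell myofibroblasts (donor 1, passage 8) in 384-well plates. 100 nL of library compound was pin-transferred into 30 µL medium in duplicate, and cells were treated for 48 h. The 'Scaled' score combines distance from plate baseline, toxicity and reproducibility penalties, and is normalised to nortriptyline (positive) and DMSO (negative) controls on each plate. A hit is defined as scaled >0.85 or among the top 3 wells per plate.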
# [1] = library stock concentration: 80 uM
# [2] = library stock concentration: 400 uM
# [3] = library stock concentration: 2 mM
# [4] = library stock concentration: 10 mM
# [5] = library stock concentration: 1 mM
# [6] = library stock concentration: 3.33 mM
smiles,measurement,setting,value
CCOc1cc2ncc(C#N)c(Nc3ccc(OCc4ccccn4)c(Cl)c3)c2cc1NC(=O)/C=C/CN(C)C,scaled lipid accumulation score,[1],≤ 0
same,scaled lipid accumulation score,[2],≤ 0
same,scaled lipid accumulation score,[3],0.107
same,scaled lipid accumulation score,[4],0.02
CCCCCC(=O)/C=C/[C@H]1[C@H](O)CC(=O)[C@@H]1CCCCCCC(=O)O [15-keto Prostaglandin E1],scaled lipid accumulation score,[5],≤ 0
O=C(Nc1ccc([N+](=O)[O-])cc1O)Nc1ccccc1Br,scaled lipid accumulation score,[5],≤ 0
same,scaled lipid accumulation score,[4],0.317
O[C@@H](COc1cccc2ncccc12)CN1CCN(C2c3ccccc3[C@@H]3[C@H](c4ccccc42)C3(F)F)CC1 (some centres undefined),scaled lipid accumulation score,[6],0.206
same,scaled lipid accumulation score,[4],0.837
CCC(C)N(C)C(=O)c1cc2ccccc2c(-c2ccccc2Cl)n1 (centres undefined),scaled lipid accumulation score,[4],0.007 and ≤ 0
CC(C)(F)C[C@H](N[C@@H](c1ccc(-c2ccc(S(C)(=O)=O)cc2)cc1)C(F)(F)F)C(=O)NC1(C#N)CC1 [Odanacatib (MK-0822)],scaled lipid accumulation score,[6],≤ 0
same,scaled lipid accumulation score,[4],≤ 0
"CC(C)CCOc1ccc(N)cc1 [CP 24,879 (hydrochloride)]",scaled lipid accumulation score,[5],≤ 0
OCCn1cc(-c2ccc3c(c2)CC/C3=N\O)c(-c2ccncc2)n1,scaled lipid accumulation score,[1],0.006
same,scaled lipid accumulation score,[2],0.086
same,scaled lipid accumulation score,[3],≤ -0.009
same,scaled lipid accumulation score,[6],0.041
same,scaled lipid accumulation score,[4],≤ 0 and ≤ -0.009
CN(C)CCOc1ccc(-c2nc(-c3ccncc3)c(-c3ccc4c(c3)CC/C4=N\O)[nH]2)cc1,scaled lipid accumulation score,[1],0.074
same,scaled lipid accumulation score,[2],0.325 and 0.619
same,scaled lipid accumulation score,[3],0.7 and 0.684
same,scaled lipid accumulation score,[4],0.476 and 0.423 and 0.307
CN(C)CCOc1ccc(-c2nc(-c3ccncc3)c(-c3ccc4c(c3)CCC4=NO)[nH]2)cc1,scaled lipid accumulation score,[6],1.06 (active)
"CCCCCC(O)CCC1C(O)CC(=O)C1CCCCCCC(=O)O (centres undefined) [13,14-dihydro Prostaglandin E1]",scaled lipid accumulation score,[5],≤ 0
"CCCCCC(O)CCC1C(O)CC(=O)C1CCCCCCC(=O)O [13,14-dihydro-15(R)-Prostaglandin E1]",scaled lipid accumulation score,[5],≤ 0
COc1ccc(-c2nc(-c3ccc(-c4cccc(Cl)c4)o3)[nH]c2-c2ccc(OC)cc2)cc1 [Neurodazine],scaled lipid accumulation score,[5],0.352
same,scaled lipid accumulation score,[4],0.113
CC(=O)OC1CC2CCC1(C)C2(C)C (centres undefined),scaled lipid accumulation score,[4],≤ 0
Cc1cc(C=C2C(=O)C=CC2=O)cc(C)c1O [listing 1 of 2 here],scaled lipid accumulation score,[1],≤ -0.001
same,scaled lipid accumulation score,[2],≤ -0.001
same,scaled lipid accumulation score,[3],0.593
same,scaled lipid accumulation score,[6],0.464
Cc1cc(C=C2C(=O)C=CC2=O)cc(C)c1O [listing 2 of 2 here],scaled lipid accumulation score,[4],0.924 (active)
CCCCCCCCCCCCCCCCOCC(COP(=O)(O)OCC[N+](C)(C)C)OCC (centres undefined) [2-O-ethyl PAF C-16],scaled lipid accumulation score,[5],≤ 0
CC(=O)NC(C(=O)O)c1ccccc1 (centres undefined),scaled lipid accumulation score,[4],≤ 0
CC(=O)Nc1ccc([C@H](C)C(=O)Nc2ncc(C(C)C)s2)cc1,scaled lipid accumulation score,[2],≤ -0.005
same,scaled lipid accumulation score,[3],0.175
same,scaled lipid accumulation score,[4],0.348
CC(C)C(=O)Nc1ncc(-c2cc(C(F)F)nn2-c2c(Cl)cccc2Cl)s1,scaled lipid accumulation score,[4],1.1 (active)
CC(C)(C)c1cc(NC(=O)Nc2ccc(-c3cn4c(n3)sc3cc(OCCN5CCOCC5)ccc34)cc2)no1 [Quizartinib (AC220)] [listing 1 of 2 here],scaled lipid accumulation score,[6],0.288
Cc1ccc(-n2nc(C(C)(C)C)cc2NC(=O)Nc2ccc(OCCN3CCOCC3)c3ccccc23)cc1,scaled lipid accumulation score,[1],≤ -0.009
same,scaled lipid accumulation score,[2],≤ -0.009
same,scaled lipid accumulation score,[3],0.044
same,scaled lipid accumulation score,[4],≤ -0.009
CC(C)(C)c1cc(NC(=O)Nc2ccc(-c3cn4c(n3)sc3cc(OCCN5CCOCC5)ccc34)cc2)no1 [Quizartinib  (AC220) (2 mM)],scaled lipid accumulation score,[3],1.02 (active)
CC(C)(C)c1cc(NC(=O)Nc2ccc(-c3cn4c(n3)sc3cc(OCCN5CCOCC5)ccc34)cc2)no1 [Quizartinib  (AC220) (10 mM)],scaled lipid accumulation score,[4],1.7 (active)
CC(C)(C)c1cc(NC(=O)Nc2ccc(-c3cn4c(n3)sc3cc(OCCN5CCOCC5)ccc34)cc2)no1 [Quizartinib (AC220)] [listing 2 of 2 here],scaled lipid accumulation score,[4],1.15 (active)
O=C(Cc1ccc(-c2ccc(OCCN3CCOCC3)cc2)cn1)NCc1ccccc1,scaled lipid accumulation score,[1],0.076
same,scaled lipid accumulation score,[2],0.268
same,scaled lipid accumulation score,[3],0.077
same,scaled lipid accumulation score,[6],0.093
same,scaled lipid accumulation score,[4],0.076 and 0.499
Cc1ccc(-n2nc(C(C)(C)C)cc2NC(=O)Nc2ccc(OCCN3CCOCC3)c3ccccc23)cc1 [BIRB 796 (Doramapimod)],scaled lipid accumulation score,[6],0.017
same,scaled lipid accumulation score,[4],≤ 0
CC(C)(C)c1cc(NC(=O)Nc2ccc(-c3cn4c(n3)sc3cc(OCCN5CCOCC5)ccc34)cc2)no1 [Quizartinib  (AC220) (0.4 mM)],scaled lipid accumulation score,[2],≤ -0.005
CC(C)(C)c1cc(NC(=O)Nc2ccc(-c3cn4c(n3)sc3cc(OCCN5CCOCC5)ccc34)cc2)no1,scaled lipid accumulation score,[1],≤ 0
same,scaled lipid accumulation score,[2],≤ 0
same,scaled lipid accumulation score,[3],0.142
same,scaled lipid accumulation score,[4],0.292
